# Screens as filed in PubChem BioAssay.
# An excerpt weighted towards active compounds, which were near 1.4% of everything screened.
# Mm-Cpn inhibitor – blocks the Methanococcus maripaludis chaperonin Mm-Cpn; actives 0.031% (n = 330,000); Potency, µM (series often up to 76.9 µM), for the others: top-dose activity, negative = inhibition, actives largely listed as inhibitors; purified Mm-Cpn ATPase, ADP Transcreener TR-FRET; also: potency is read from the fitted curve at half-maximal effect; % is scaled to controls: 0 for no effect and ±100 for the full control effect; nearly all actives have a fitted effect of over 80% in size
#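 ATPase read-out: TR-FRET ADP immunoassay (anti-ADP Eu cryptate vs ADP-d2), ex 320 nm, em 590/665 nm; signal drops as ADP forms. Enzyme 25 nM, ATP 10 uM, 30 min at 37°C after 10 min compound preincubation.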
# hERG WT inh – blocks the wildtype human KCNH2 potassium channel; Q12809; U2OS, BacMam KCNH2, thallium flux FluxOr; active compounds read low; activity change, % at 1.84 µM; actives 0.37% (n = 340,000); AID 720551;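 active = maximum activity change below -70%; inconclusive = maximum activity change between -70% and -50%; inactive = maximum activity change above -50%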; also: % is scaled to controls: 0 for no effect and ±100 for the full control effect
#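 U2OS cells were transduced with wild-type KCNH2 virus (2.03 x 10^8 / mL) for 4 h at room temperature, then cultured overnight at 37 C. Thallium flux was read with FluxOr dye. Rate constants were normalized to DMSO controls.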
# p53 reactivation – restores transcriptional activity of mutant p53; H1299 p53-A138V BP100-luciferase reporter, luminescence, 24 h; Potency, µM (top dose mostly 92.2 µM), for the others: at the highest dose activity change, positive = activation, actives largely listed as activators; actives 0.063% (n = 320,000); AID 504706; also: potency is read from the fitted curve at half-maximal effect; % of control where 0% means no effect; nearly all actives have a fitted effect of over 45% in size
#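 H1299 (p53-null), stable ts p53-A138V + BP100-Luc; 1000 cells/well, Opti-MEM/10% FBS; cpd 4 pt, 1:5; 24 h, 37 deg C, 5% CO2; detection reagent 10 min RT; luminescence.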
# S-ASM inh – human S-ASM enzyme inhibition; P17405; placental ASM, HMU-PC fluorogenic substrate, 60 min; Potency, µM (doses to about 57.5 µM), without a hit: at the highest dose activity change, negative = inhibition, hits mostly inhibitors; actives 0.006% (n = 340,000); AID 504937; also: potency is read from the fitted curve at half-maximal effect
#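 qHTS format. ASM enzyme prepared from human placenta hydrolyses the fluorogenic substrate HMU-PC0 (9 uM final) over 60 min at 37 °C after a 10 min compound preincubation.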
# uPA surface inh – cell surface uPA generation inhibition; cell surface uPA generation assay, qHTS; Potency, µM (top dose mostly 38.3 µM), without a hit: at the highest dose activity change, negative = inhibition, hits mostly inhibitors; actives 0.31% (n = 330,000); AID 540303; active = well fitted inhibition curve with a large enough effect; inconclusive = small, poorly fitted or top-dose-only effect; inactive = no such curve, though single readings can be large or run the other way; tested in mouse RAW 264.7 cells; also: potency is read from the fitted curve at half-maximal effect; % is scaled to controls: 0 for no effect and ±100 for the full control effect; nearly all actives have a fitted effect of over 55% in size
# KCNH2 3.1 inh – inhibitors of human KCNH2 3.1 potassium channel isoform | U2OS KCNH2 3.1, thallium flux FluxOr; active compounds read low | activity change, % (tested at about 1.8 µM) | actives 0.95% (n = 340,000) | AID 720553;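 active = maximum activity change below -70%; inconclusive = maximum activity change from -70% to -50%; inactive = maximum activity change above -50%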;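 also: thallium influx rate constant from kinetic fluorescence after stimulation buffer; % is scaled to controls: 0 for no effect and ±100 for the full control effect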
#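 Measured as rate of thallium-driven FluxOr signal in transduced U2OS cells carrying the 3.1 channel, read kinetically for 2 min upon stimulation; values are rate constants scaled to DMSO control wells.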
# Numbers without * were called inactive; i = inactive; ? = inconclusive; · = no result shown; [ ] = remark or other dose. Unless noted, calls follow the shape of the dose curve; as a rule, active = well fitted curve in the direction sought with a large enough effect; inconclusive = small, poorly fitted or top-dose-only effect, or another doubt; inactive = no such curve, though single readings can be large; an effect the other way counts as inactive or inconclusive.
SMILES,Mm-Cpn inhibitor,hERG WT inh,p53 reactivation,S-ASM inh,uPA surface inh,KCNH2 3.1 inh
COc1ccc(CN2CCC(C(=O)Nc3ccc(Oc4cccnc4)cc3)CC2)c(C)c1C,2%,5,8%,3%,-4%,-74*
C=CCNC(=O)c1ccc2nccnc2c1,4%,6,-4%,3%,1%,54
CCCCn1c(C)cc2c(c1=O)C1O[C@](c3ccsc3)(Cc3ccccc31)O2,-6%[15.4 µM],·,·,·,·,·
S=C(NCCc1ccccc1)N1CCN(C2CCCCC2)CC1,1%,16,1%,-1%,2%,-93*
O=C(/C=C/c1ccc(Cl)cc1)N(Cc1ccccc1)C1CCS(=O)(=O)C1 (stereo not given),0%,0,-6%,-8%,-3%,-75*
O=C(NCc1ccccc1)c1c[nH]c2cc3c(cc2c1=O)OCCO3,-2%,18,11µM*,3%,·,-3
CCOc1ccc(NC(=O)NCCN2CCN(c3ccccc3F)CC2)cc1,0%,13,1%,0%,-7%,-34
CCN1C(Nc2ccccc2)=NC[C@@H]1Cc1ccccc1,-2%,-15,·,1%,4%,-109*
Cc1cccc(NC(=O)c2ccc(OCc3c(C)noc3C)cc2)n1,-3%,-7,-3%,-1%,-9%,-25
Cn1ncc2c(O/N=C(\N)c3ccc(C(F)(F)F)cc3)ncnc21,1%,0,-14%,-5%,2.8µM*,-10
CN(Cc1ccccc1)c1ncnc2[nH]ncc12,·,-2,·,0%,-1%,1
CCOC(=O)c1cc(Br)c(=O)n2ccccc12,28µM*,-30,-3%,124%,-4%,-17
O=C(c1ccc(F)cc1)C1CCN(CCn2c(=S)[nH]c3ccccc3c2=O)CC1,-1%,·,·,·,·,·
COc1ccc(NC(=O)CN2CCN(CC(=O)Nc3cc(OC)cc(OC)c3)CC2)cc1,2%,-26,-24%,-2%,-3%,-81*
Cc1ccnc(NC(=O)c2cc(S(=O)(=O)NCc3ccccc3)ccc2C)c1,-2%,6,?,0%,6%,12
C=CCN(c1ccccc1)S(=O)(=O)c1cccc(C(=O)NCc2ccco2)c1,-1%,-241*,4%,-1%,-9%,-173*
O=C(NCc1ccncc1)Nc1ccc2c(c1)OCO2,-1%,-7,12%,6%,5%,5
COc1cccc(S(=O)(=O)Nc2ccc3c(c2)[C@H]2C[C@H](CC(=O)N[C@@H](C)c4ccccc4)O[C@H](CO)[C@H]2O3)c1,·,0,·,·,·,-1
Cc1ccnc(NC(=O)c2cc([N+](=O)[O-])cc([N+](=O)[O-])c2)c1,1%,-3,1%,1%,3%,-89*
O=C1/C(=C/c2ccccn2)COc2ccccc21,3%,-5,4%,3%,·,-2
C[C@@H]1C=CC(=O)O[C@@H]1c1ccc(C(F)(F)F)cc1,1%,·,21%,·,·,·
Cc1cc(SCC(=O)N(C)C2CCCCC2)nc2ccccc12,-1%,-4,-5%,-3%,-24%,-2
Cc1ccc(OCc2cc(C(=O)N(C)CCc3nc4ccccc4[nH]3)no2)cc1C,2%,6,18%,-5%,-4%,?
CCCCN1C(=O)C(CC(=O)NC(c2ccccc2)c2ccccc2)CC(C(=O)N(C(C)C)C(C)C)=C1C (stereo not given),·,2,·,·,·,-3
O=C(NC1CCCCCCC1)c1ccc(Br)o1,-1%,-11,16%,-3%,1%,-199*
SMILES,Mm-Cpn inhibitor,hERG WT inh,p53 reactivation,S-ASM inh,uPA surface inh,KCNH2 3.1 inh
CCn1nnnc1-c1ccc(OC)c(S(=O)(=O)Nc2ccc(S(N)(=O)=O)cc2)c1,4%,-8,2%,0%,4%,6
Cc1ccccc1-n1nc2c(c1NC(=O)C1CC1)CS(=O)(=O)C2,·,3,·,·,·,2
CN(C1=C(NC(=O)c2ccc(Cl)cc2)C(=O)c2ccccc2C1=O)c1ccccc1,-1%,-153*,?,-27%,-9%,-98*
OCCOCCn1c(C2CCCN2c2nc(-c3ccc(F)cc3)cs2)nc2cc(C(F)(F)F)ccc21 (stereo not given),·,-103*,·,?,-8%,-101*
Cc1cc(C)cc(NC(=S)Nc2cccc3cnccc23)c1,-5%,-228*,2%,4%,-3%,-2
CCCC(=O)n1nc(-c2cccnc2)nc1NCc1ccccc1,0%,-2,-3%,-1%,-6%,-125*
Nc1ccc2c(c1)[nH]c(=O)c1ccccc12,·,-12,·,229%,-5%,-196*
CCN1CCN(P2(=O)C=C(c3ccccc3)OC(c3ccccc3)=C2)CC1,-3%,-123*,-10%,3%,2%,-90*
C=CCn1c(-c2csc(-c3ccc(Cl)cc3)n2)n[nH]c1=S,-2%,-187*,3%,-5%,-2%,-195*
CCCCCCCNC1=CC(=O)CC(c2ccccc2)C1 (stereo not given),0%,-19,?,-3%,8.9µM*,?
Cc1cc2oc(=O)cc(CN3CCN(Cc4ccccc4)CC3)c2cc1Cl,-2%,11,-6%,-2%,2%,-9
CCCCNc1nc2cccnc2s1,-1%,-2,13%,2%,5%,-130*
N#C/C(=C\c1ccc(O)c(O)c1)C(=O)N1CCCC1,1%,-3,-2%,-3%,?,16
O=C(Nc1ccc(N2CCN(C(=O)c3ccccc3)CC2)cc1)c1cccs1,-2%,-136*,15%,-2%,-6%,-177*
CCOc1ccc(CN2CCN(C3CCC3)CC2CCO)cc1 (stereo not given),?,17,11%,3%,-3%,-18
CC(=O)c1ccc(N2CCN(C(=O)CCC(=O)c3cccs3)CC2)cc1,0%,·,1%,3%,2%,-1
C[C@@H]1CN([C@@H](C)CO)C(=O)CCCn2nncc2CO[C@@H]1CN(C)C(=O)NC1CCCCC1,·,0,·,·,·,3
CCOC(=O)C1(Cc2cccc(OC)c2)CCN(Cc2cccc(O)c2)CC1,-2%,5,1%,0%,2%,-24
Cc1cc2[nH]c(=O)c(=O)[nH]c2cc1S(=O)(=O)N1CCN(c2cccc(Cl)c2)CC1,-6%,-6,12%,20µM*,13%,4
